Reference: ChEMBL document CHEMBL3988442, “University of Dundee, Small-Polar-MMV Screening Library” (2021)
The whole screen tested about 48,000 compounds, of which about 13,000 (27%) showed an effect of 50% or more. The list shows a part of the results.

Test system: Wolbachia pipientis
Assay: Anti-Wolbachia Cell-Based Screen
Assay type: functional
Design: scale not given: in the data most compounds retested in dose-response had high values
Conditions: 5 µM

Row | Compound | Percent Effect
1 | Cn1cnnc1CNC(=O)C1CCCN(Cc2cccc(F)c2)C1 (stereo unspecified) | -3.668%
2 | Cc1[nH]n(-c2ccccc2)c2nnc(N)c1-2 | -6.219%
3 | CCC(O)CN1CCN(C(=O)c2cccn2Cc2cccs2)CC1 (stereo unspecified) | -10.05%
4 | O=C(CN1CCOC(Cn2cncn2)C1)NC(C1CC1)C1CC1 (stereo unspecified) | -5.3%
5 | Cc1ccc2c(c1)OC(C)CN2C(=O)CCc1cccnc1 (stereo unspecified) | 9.162%
6 | COCCn1cc(NC(=O)N(CCC(N)=O)Cc2ccccc2)cn1 | -7.009%
7 | CC1CC2(CCN(C(=O)c3c[nH]cn3)CC2)c2ccccc21 (stereo unspecified) | 62.95%
8 | O=C(CN1CCCC(c2ncc[nH]2)C1)NCCCN1CCCCCC1=O (stereo unspecified) | 11.49%
9 | O=C(O)C(F)(F)F.c1cc(CNCC2Cn3nncc3CO2)co1 (stereo unspecified) | -8.195%
10 | CC1CN(C(=O)C2(c3ccc(F)cc3F)CCOCC2)CCO1 (stereo unspecified) | -18.6%
11 | COCCNC(=O)Cn1c(-c2cccc(Cl)c2)nc(C)c(CCO)c1=O | 141.8%
12 | COCCN1CCO[C@@H]2CN(C(=O)NCc3ccccc3)CC[C@@H]2C1.O=C(O)C(F)(F)F | -7.267%
13 | CN1CCOC(C(=O)Nc2ccc3[nH]nnc3c2)C1 (stereo unspecified) | 3.877%
14 | COc1ccc(-c2nc3c([nH]2)CCNC3C(=O)O)c2ccccc12 (stereo unspecified) | -1.412%
15 | O=C(C1CCC2(CCN(Cc3cccnc3)CC2)CO1)N1CCCC1.O=C(O)C(F)(F)F.O=C(O)C(F)(F)F (stereo unspecified) | 90.21%
16 | O=C(Cc1ccc2c(c1)OCCCO2)Nc1nnn[nH]1 | 102.7%
17 | CCO[C@H]1CO[C@@]2(CCCN(S(=O)(=O)c3ccccc3)C2)C1 | -23.06%
18 | Cc1cc(C)nc(NC2CCOC3(CCCC3)C2)n1 (stereo unspecified) | -13.03%
19 | COc1cccc(/C=C/CCN2CCC(C(=O)N3CCCC3)CC2)c1 | -5.123%
20 | Cc1nc(-c2ccccc2)ccc1C(=O)N1CCn2c(C)nnc2C1 | -4.566%
21 | COc1cccc(OCC2CCCN(C(=O)c3ncc(F)cc3F)C2)c1 (stereo unspecified) | -61.26%
22 | CNC(=O)c1ccc(C(=O)N2CCCC2c2cnn(C)c2)cn1 (stereo unspecified) | 5.729%
23 | Cc1noc(-c2ccnc(N3CCC(CN4CCOCC4)CC3)c2)n1 | 3.253%

Row | Compound | Percent Effect
24 | Cc1cnc(NCc2csc(C(C)C)n2)nc1-c1cnn(C)c1 | 93.26%
25 | COc1ncc(C2(O)CCN(Cc3ccc(F)c(F)c3)CC2)c(OC)n1.Cl | 122.5%
26 | Cc1n[nH]c(C2CN(C(=O)Cn3ccccc3=O)CCO2)n1 (stereo unspecified) | -1.768%
27 | O=C(c1ccccn1)N1Cc2nccn2CC(COc2cccnc2)C1 (stereo unspecified) | -5.974%
28 | COc1ccc(OCC(=O)n2nc(C)c(C)c2C)cc1 | 7.668%
29 | CC(c1nc(C2CC2)no1)N1CCN(Cc2cccc(C#N)c2)CC1 (stereo unspecified) | -8.29%
30 | CCN1CC[C@@]2(C(=O)N3CCOCC3)CCN(C(=O)CC(C)C)CC[C@@H]12.O=C(O)C(F)(F)F | -11.51%
31 | Cc1nn(C)c(N(C)C)c1CNCc1ccc(N(C)C)nc1 | 0.9542%
32 | CN(Cc1ccsc1)C(=O)Nc1ccc(=O)n(C)c1 | -4.532%
33 | CCn1ccnc1CN(C)c1cc(N(C)C)ncn1 | 12.61%
34 | CC(C)CCN1CCc2[nH]nc(C(=O)N3CCCC3C)c2C1.O=C(O)C(F)(F)F (stereo unspecified) | -10.1%
35 | Cc1ccc(-n2ncc(C(=O)N(C)C3CCN(C)CC3)c2N)cc1C | 137.5%
36 | Cc1cc(Cl)ccc1C(=O)N[C@H]1CN(S(C)(=O)=O)C[C@@H]1C1CC1 | 11.67%
37 | O=C(Cc1ccccc1)N1CCn2cc(Cn3cncn3)nc2C1 | 14.97%
38 | Cc1ccc(CN2CCOC3(COCCN(Cc4ccncc4)C3)C2)o1.O=C(O)C(F)(F)F.O=C(O)C(F)(F)F.O=C(O)C(F)(F)F (stereo unspecified) | -16.88%
39 | Cc1ncccc1CNc1ccc(OCCO)nc1 | -18.76%
40 | COCCNC(=O)c1cccnc1Oc1ccc(Cl)cc1 | 115.3%
41 | O=S(=O)(NCC1CCN(c2cnccn2)CC1)C1CC1 | 99.54%
42 | Cc1nc(CN(C)C2CCN(Cc3ccno3)C2)no1 (stereo unspecified) | 0.1776%
43 | COc1ccccc1-c1cc(NC(=O)CCC2CCCO2)[nH]n1 (stereo unspecified) | 4.714%
44 | CC(C)N1CCCC(C(=O)N2CCN(c3nsc4ccccc34)CC2)C1 (stereo unspecified) | 104.9%
45 | Cc1csc(CNC(=O)NCC(O)c2ccc(F)c(F)c2)n1 (stereo unspecified) | -9.167%
46 | COCCNC(=O)NCc1cc(-c2ccncc2)n(C2CCCC2)n1 | 117.5%

Row | Compound | Percent Effect
47 | CCOCCNC(=O)c1cccnc1Sc1cc(OC)ccc1OC | 152.7%
48 | CN(C)CC1CN(C(=O)NCc2ccccc2)Cc2nccn2C1.O=C(O)C(F)(F)F (stereo unspecified) | -13.89%
49 | Cn1nccc1C(=O)N1CCN(C(=O)C2CC2)[C@@H]2CS(=O)(=O)C[C@@H]21 | 14.29%
50 | CCOCC1CC2(CCN(C(=O)C3CCSCC3)CC2)CO1 (stereo unspecified) | -12.12%
51 | Cc1c[nH]c(C2COCCN2C(=O)CCc2c(C)n[nH]c2C)n1 (stereo unspecified) | 111%
52 | Cc1nn2cccnc2c1C(=O)N1CCCC(Nc2ccccc2)C1 (stereo unspecified) | -8.048%
53 | CNc1cncc(C2CCN(C(=O)c3coc(C)n3)CC2)n1 | 81.53%
54 | CC(C)C(=O)N1CCC(CNc2nc(C(C)C)nc3c2cnn3C)CC1 | -5.658%
55 | Cc1noc(C)c1CN(C)C(=O)NC1CCN(c2ncccn2)CC1 | -8.201%
56 | CS(=O)(=O)N1CCC(c2nccn2Cc2ccccn2)CC1 | 3.46%
57 | O=C(c1ccc2occc2c1)N1CCC(C(=O)O)(n2cccn2)CC1 | 17.51%
58 | CCOc1ccc(Cl)c(C(=O)N(C)C)n1 | -5.446%
59 | Fc1ccc(CNCCn2cccn2)cc1F | -6.914%
60 | CC(=O)NCC(Cc1cccc(F)c1)n1cccc1 (stereo unspecified) | 7.369%
61 | Cn1ccc(C(=O)N2C[C@@H]3CCN(c4cccnc4)C[C@@H]3C2)n1.O=C(O)C(F)(F)F | -11%
62 | Cc1ncsc1CN1C[C@@H]2COC[C@]2(C(=O)NCc2ccccn2)C1.O=C(O)C(F)(F)F.O=C(O)C(F)(F)F | -14.61%
63 | CCNc1nnc(SCC(=O)N2CCN(Cc3ccc(Cl)s3)CC2)s1 | -3.982%
64 | CC(NC(=O)c1cccnc1N(C)C)c1ccccc1Br (stereo unspecified) | 9.946%
65 | COc1cc(Br)c(CNC(C)c2nnc3n2CCC3)cc1OC (stereo unspecified) | 2.226%
66 | Cc1cnn(CCNCc2ccccc2Oc2cccnc2)c1 | 8.919%
67 | C=C(C)COc1ccccc1C(=O)N1CCC2(CC1)CN(C)CCN2C | 12.34%
68 | CCC(C(=O)NC1(CN2CCOCC2)CCCC1)n1cccn1 (stereo unspecified) | -7.135%
69 | COc1ccc(F)c(F)c1C(=O)N1C[C@@H](CN(C)CCO)[C@@H](CO)C1 | -3.681%

Row | Compound | Percent Effect
70 | O=C(NCC1CCCO1)c1nc2c(s1)CCCN2CC1CC1 (stereo unspecified) | 97.2%
71 | COc1ccnc(N2CCCN(C(=O)CCc3cnn(C)c3)CC2)n1 | -25.81%
72 | CCC(Nc1nnnn1-c1ccccc1)C(=O)Nc1nc(C)cs1 (stereo unspecified) | 23.33%
73 | O=C(CNc1cc2c(cc1Cl)OCCCO2)NCc1ccc(F)cc1 | 5.92%
74 | O=C(NCc1cc[nH]n1)N1CCN(c2ncccn2)CC1 | 105.7%
75 | COc1ccc2c(c1)OCC(Cc1ccc(N(C)C)nc1)C2 (stereo unspecified) | -17.41%
76 | Cc1n[nH]c(C2CN(CCCOc3cccc(Cl)c3)CCO2)n1 (stereo unspecified) | 17.53%
77 | Nc1nc(NCCc2[nH]nc3c2CCCC3)cc(N2CCOCC2)n1 | -17.88%
78 | CN1CCN(CC2(O)CCN(C(=O)CCc3ccccc3F)C2)CC1 (stereo unspecified) | 132.9%
79 | COc1cccc(N2CCN(C(=O)C(O)CC(C)C)CC2=O)c1 (stereo unspecified) | 12.91%
80 | Cc1nnc(NC(=O)NCc2ccc(F)cc2)s1 | 93.84%
81 | O=C(Nc1ccc(F)cc1F)NC1(CO)CCOCC1 | -12.95%
82 | CN1C(=O)C2(CCN(C(=O)c3ccccc3)CC2)c2cccc(F)c21.Cl | 2.069%
83 | COCc1cc(O)nc(C2CCCN(Cc3cccc(Cl)c3Cl)C2)n1 (stereo unspecified) | 101.5%
84 | CN(C)S(=O)(=O)N1CCC2(CC1)CC(OCC1CC1)CO2 (stereo unspecified) | -4.528%
85 | Cc1ncsc1CCCNC(=O)C1CC2(CCNCC2)CN1C (stereo unspecified) | 23.09%
86 | O=C1CC(c2ccc(C(=O)O)cc2)c2ncn(-c3cccc(Cl)c3)c2N1 (stereo unspecified) | -0.6524%
87 | NC(=O)c1cnc(NCC(=O)NCc2ccccc2)c(Cl)c1 | -2.32%
88 | CC(=O)c1c(F)cccc1NC1CCN(S(=O)(=O)C2CC2)CC1 | 15.22%
89 | CNC(=O)CN1CCC(c2nn(C)c(=O)n2-c2ccccc2)CC1 | 1.276%
90 | CCCc1n[nH]c(=O)n1[C@@H](CC)c1ccccc1 | 92.4%
91 | O=C(c1cccnc1-n1cncn1)N1CCN(c2ccccc2)CC1 | -6.157%
92 | O=C(NS(=O)(=O)Cc1ccon1)c1ccsc1 | -7.233%

Row | Compound | Percent Effect
93 | O=C(c1c[nH]cn1)N1CCC(n2cc(-c3ccsc3)nn2)CC1 | -0.5309%
94 | CCC(Oc1ccc(N(C)S(C)(=O)=O)cc1)C(=O)NC (stereo unspecified) | 9.37%
95 | CCn1cnnc1C1CCN(C(=O)c2cccc(-n3cccc3)c2)CC1 | 173.7%
96 | Cc1ccc2c(c1)CN(C(=O)c1ccccc1F)C(CN(C)C)CO2.Cl (stereo unspecified) | -8.172%
97 | O=c1[nH]cnc2c1CCN(S(=O)(=O)c1ccc(OC(F)(F)F)cc1)C2 | 93.77%
98 | CC(=O)N1CC(C(=O)Nc2cccc(OC(F)F)c2)C1 | 13.11%
99 | CC(C)C1CN(c2nccc(N)n2)CCC(=O)N1Cc1ccc(F)cc1 (stereo unspecified) | 6.607%
100 | CN(CC(=O)Nc1ccccc1C(=O)NC1CC1)Cc1ccccc1Cl | 6.232%
101 | Cl.c1cc(NCc2ccncc2)nc(C2CCCN2)c1 (stereo unspecified) | 109.1%
102 | O=C(NCC1CCOCC1)[C@@H]1C[C@@H]2[C@@H](CCN2Cc2ccoc2)O1 | 102.5%
103 | COC(=O)CCCNC(=O)COc1ccccc1C(F)(F)F | -5.238%
104 | COc1cccc2c1OCC(C(=O)N(Cc1ccncc1)CC(C)C)C2 (stereo unspecified) | -1.678%
105 | O=C(O)c1ccccc1-c1ccc(CN2CCCC(O)C2)cc1 (stereo unspecified) | 104.1%
106 | COc1c(C)cnc(CN2CCC(C(=O)N(C)C)CC2)c1C | 2.904%
107 | O=c1c2ccccc2nc2n1CCC2O (stereo unspecified) | 1.424%
108 | O=C(O)c1cncc(Cc2ccccc2F)c1 | 172.6%
109 | COCCNC(=O)c1nc2c(s1)CCCN2c1ccc(C)nn1 | 1.037%
110 | O=C(NCC1(CO)CC1)c1cccc2ccccc12 | -22.57%
111 | CNC(=O)NC(=O)C(NCc1cccs1)c1ccccc1 (stereo unspecified) | -60.87%
